What was measured:
Assay in all cases: PBM binding z-score (relative to random genomic background probes); higher = stronger binding; sequences stand for … in GC…GCGATTGACAGCGTAGAATGAAGG
[1] = tested on: FXR:RXRa (NR concentration 270 nM, RXRa partner concentration 90 nM)
Procedure, shortened: (§1)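 Binding z-scores take random background probes as their reference. They come from custom Agilent 4×180K protein-binding microarrays incubated 1 h with ligand-free nuclear receptor dimers, with antibodies against each partner (one per run) detecting binding. Scanned fluorescence was regression-normalized.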

[2] = tested on: LXRa:RXRa (NR concentration 270 nM, RXRa partner concentration 90 nM)
Procedure, shortened: as §1

[3] = tested on: LXRa homodimer (NR concentration 270 nM)
Procedure, shortened: as §1

[4] = tested on: LXRb:RXRa (NR concentration 270 nM, RXRa partner concentration 90 nM)
Procedure, shortened: as §1

[5] = tested on: LXRb homodimer (NR concentration 270 nM)
Procedure, shortened: as §1

[6] = tested on: PPARa:RXRa (NR concentration 270 nM, RXRa partner concentration 90 nM)
Procedure, shortened: as §1

[7] = tested on: PPARg:RXRa (NR concentration 180 nM, RXRa partner concentration 90 nM)
Procedure, shortened: as §1

[8] = tested on: PPARg:RXRa 270nM:90nM, anti-RXR (NR concentration 270 nM, RXRa partner concentration 90 nM)
Procedure, shortened: as §1

[9] = tested on: PPARg:RXRa 30nM:10nM, anti-RXR (NR concentration 30 nM, RXRa partner concentration 10 nM)
Procedure, shortened: as §1

[10] = tested on: PPARg:RXRa 90nM:30nM, anti-RXR (NR concentration 90 nM, RXRa partner concentration 30 nM)
Procedure, shortened: as §1

[11] = tested on: PPARg:RXRa DBDmut IVT, anti-RXR (DBD mutation: RXRa K156A/R161A, NR concentration 270 nM, RXRa partner concentration 90 nM)
Procedure, shortened: as §1

[12] = tested on: PPARg:RXRa IVT, anti-PPARg (NR concentration 270 nM, RXRa partner concentration 90 nM)
Procedure, shortened: as §1

[13] = tested on: PPARg DBDmut:RXRa IVT, anti-PPARg (DBD mutation: PPARg1 K132A/R137A, NR concentration 270 nM, RXRa partner concentration 90 nM)
Procedure, shortened: as §1

[14] = tested on: PPARg DBDmut IVT, anti-PPARg (DBD mutation: PPARg1 K132A/R137A, NR concentration 270 nM)
Procedure, shortened: as §1

[15] = tested on: PPARg homodimer (NR concentration 180 nM)
Procedure, shortened: as §1

[16] = tested on: PXR:RXRa (NR concentration 270 nM, RXRa partner concentration 90 nM)
Procedure, shortened: as §1

[17] = tested on: PXR homodimer (NR concentration 270 nM)
Procedure, shortened: as §1

[18] = tested on: RARa:RXR (NR concentration 270 nM, RXRa partner concentration 90 nM)
Procedure, shortened: as §1

[19] = tested on: RARa homodimer (NR concentration 270 nM)
Procedure, shortened: as §1

[20] = tested on: RARb:RXRa (NR concentration 270 nM, RXRa partner concentration 90 nM)
Procedure, shortened: as §1

Sequence	PBM binding z-score [1]	PBM binding z-score [2]	PBM binding z-score [3]	PBM binding z-score [4]	PBM binding z-score [5]	PBM binding z-score [6]	PBM binding z-score [7]	PBM binding z-score [8]	PBM binding z-score [9]	PBM binding z-score [10]	PBM binding z-score [11]	PBM binding z-score [12]	PBM binding z-score [13]	PBM binding z-score [14]	PBM binding z-score [15]	PBM binding z-score [16]	PBM binding z-score [17]	PBM binding z-score [18]	PBM binding z-score [19]	PBM binding z-score [20]
CGACCAAGGTCAAGGTCAGTGAAAGAGACTCGAA	7.76	5.28	0.72	4.53	0.222	6.07	6.71	6.54	2.6	5.32	3.29	4.75	0.143	-0.162	3.87	4.59	0.777	4.89	1.42	5.78
GGAACGAGGGCATTCGAGTTGTTAGCATGGCGAT	0.97	0.548	-0.561	-0.135	-0.712	1.18	0.562	0.571	-0.377	0.0631	3.22	1.99	-0.193	-0.86	-0.473	1.99	0.576	0.173	-0.666	1.81
AGTCAAAGTTCACTACGTAACGTAAGATTCAGCT	5.22	4.81	2.75	3.23	1.32	3.94	5.52	5.28	2.81	4.64	0.373	1.98	1.52	1.04	1.69	3.72	2.5	2.71	1.15	4.47
TATACAGGGTAAAAGGCCAGAGTACGAATGTCGA	0.526	0.732	0.094	0.483	0.559	2.02	3.63	4.11	2.26	3.82	1.68	2.88	1.57	1.04	1.27	0.286	0.409	0.32	0.622	1.85
CGAGACAGGTGAGAAGGTAACTCAGCCTCGATTA	-0.0468	-0.124	-0.337	-0.343	-0.761	0.591	0.452	0.452	-0.196	0.138	0.944	0.575	-0.719	-0.428	0.307	-0.433	-0.255	-0.528	-0.321	0.602
ATAGAAAGGTCGACGAGGTGAGTATACACCGTTT	4.55	2.95	0.22	2.52	0.294	4.18	2.91	2.81	1.55	2.17	0.284	1.82	1.11	0.417	1.76	2.87	0.566	3.6	0.784	3.72
AGAATGAGGTTACCAAAGATCCGGGAAACGCTTG	1.58	2.04	-0.0971	1.33	-0.177	3.23	2.5	2.84	0.971	2.13	3.81	3.61	0.821	0.35	0.752	0.78	-0.0527	1.76	0.0139	2.05
CCTACTGGGCCAATCAGAGGTCATTGATCATATG	2.78	4.24	7.72	3.78	0.545	3.87	2.45	3.15	1.12	2.29	4.6	4.19	1.25	0.284	4.19	5.06	3.38	5.18	0.519	3.27
CGTACTAGGTCATCCAGGACAGTGAATACATTGA	4.17	2.58	0.958	2.46	0.292	4.53	6.87	5.33	3.15	5.25	7.23	7.74	1.93	1.33	2.23	1.87	0.94	2.45	0.55	3.8
CGTCAAAGTTCAACTAAGGTAAAGTAAAGCACGC	6.88	6.38	3.13	4.16	2.1	5.3	4.8	5.57	2.59	4.36	0.496	2.11	0.89	1.16	3.47	5.32	2.92	4.16	2.06	5.39
CGAACTAGGTCACGGACAGTGAATCTCCGCACGC	4.87	3.34	0.231	2.64	-0.137	5.68	9.36	7.68	5.94	7.84	8.66	9.1	8.25	6.07	4.94	2.4	-0.165	3.61	1.22	4.35
CTCGAAAGGTCGTGCTCAGGTGAGCATACCAAAC	5.82	4.04	-0.293	3.23	0.516	4.76	3.03	4.08	1.02	2.96	0.762	2.31	0.195	0.25	3.06	3.43	-0.196	4.74	-0.133	3.92
ACAGACAGGTGAGGGAAGGTAACTCAGCTGGACG	0.596	0.155	-0.368	-0.181	-0.443	0.389	0.791	-0.0319	-0.39	-0.182	0.476	0.747	0.431	-0.614	-0.102	-0.00447	-0.0527	0.343	-0.347	0.622
AGAAGGAGGGCAATGAGTTGATAGCACGGGTGGC	0.307	0.255	0.19	0.452	0.521	1.2	1.33	0.786	-0.173	0.451	3.57	2.64	0.99	-0.352	0.922	1.39	4.17	0.2	0.815	1.92
TAGCCTAGGTCATGGGGCCAGTATAGTACGCATC	4.54	3.52	0.182	2.77	0.0614	4.31	3.62	3.29	0.919	2.66	1.84	3.72	0.968	-0.401	3.22	2.19	-0.641	3.54	0.443	3.94
GAAACGAGGGCATTCGAGTTGATAGCATGGCGAT	1.71	2.15	-0.383	0.442	-0.542	2.05	1.35	1.32	0.0683	0.829	4.26	3.42	0.513	0.0284	-0.429	3.68	1.26	0.561	0.0115	1.85
TCTATTAGTTGAAGGGCAACCCACGAGTCCGTTT	0.7	1.04	0.728	1.18	0.631	1.08	0.343	2.04	3.83	2.89	2.65	0.706	0.623	0.929	1.43	1.02	1.09	0.823	1.21	1.65
TTACCAAGGTGAAAGCTCGTTGATGCACGCCTTG	0.225	-0.099	-0.701	-0.367	-1.12	1.29	0.87	1.43	0.448	0.792	1.69	2.4	0.152	-0.364	-0.529	-0.393	-1	0.109	-0.866	1.3
AGACCAAGGTGATCGTGAGGTCGTTGATACTAAC	1.27	0.891	0.368	0.98	-0.813	1.58	0.415	0.494	0.11	0.313	0.783	0.9	-0.832	-0.109	0.38	2.79	0.858	1.72	-0.21	1.32
ATCGAAAGTTCGAGGTGAGTATAGAGAAAGGGAA	0.831	1	-0.204	0.703	-0.225	1.76	0.648	0.797	0.3	0.478	-0.474	0.844	0.383	0.642	0.238	0.98	0.157	1.01	-0.05	2.53
CGAACGAGGGCATGAGTTGATATCAAATGCCGAT	0.475	0.326	-0.371	0.156	-0.654	1.59	1.58	1.42	0.347	0.786	3.23	2.11	0.21	-0.287	0.26	0.636	-0.013	0.352	-0.464	2.01
CCTACTGGGCAATCAGGTCATTGATATCAACGTT	0.891	1	0.766	1.27	-0.496	2.26	1.34	2.44	0.371	1.25	2.45	3.55	0.181	-0.716	0.487	1.48	0.775	1.95	0.376	1.69
CCAGTCAGGTGAGAAGGTAACTCAGCCTCGATTA	0.104	0.00917	-0.218	-0.0607	-0.774	0.601	0.294	1.13	-0.0852	0.619	1.41	1.02	-1.66	-1.63	0.612	-0.228	-0.000389	0.355	0.15	0.754
CCTATTAGTTGACCATAAGTGCAACCGAAGCTCG	0.669	0.833	1.25	0.757	1.09	0.517	0.672	0.74	0.581	0.574	0.899	0.364	1.12	0.839	1.89	1.11	1.66	0.812	2.6	0.81
CAAACTAGGTCACCGGAAGGTCTAAGTCCGCATG	3.99	3.38	0.494	2.73	0.609	5.3	8.5	7.22	4.98	6.82	8.57	9.1	1.59	1.51	2.47	2.44	0.0604	3.02	0.862	4.37
GCTAGATGGTCAGTAAAAGGTCACACACCGGTCG	3.28	4.21	4.31	4.17	0.588	4.58	2.79	3.94	1.99	3.21	0.38	2.57	0.624	-0.0918	3.76	4.83	0.89	5.65	2.5	4.43

Source: the supplement of paper PMC6555819
